MITF inh: blocks human microphthalmia-associated transcription factor; O75030; AlphaScreen MITF homodimerization, bead proximity signal; inhibition, % at 2.6 µM; 650,000 tested, 0.91% active; AID 1259374; in the data active means inhibition above about 50%
TEAD-YAP inh: TEAD-YAP interaction inhibition. HEK-TIYL cells, TEAD-Gal4/YAP UAS-luciferase luminescence. inhibition, % at 9.12 µM. 640,000 tested, 1.4% active; in the data active means inhibition above about 32%
GPR151 activ: human GPR151 activation. Q8TDV0. PathHunter beta-arrestin GPR151 cells, luminescence. activation, % at 11.2 µM. 650,000 tested, 1% active. AID 1508602; in the data active means activation above about 4.9%
Target sequence (Q8TDV0 whole entry, looked up): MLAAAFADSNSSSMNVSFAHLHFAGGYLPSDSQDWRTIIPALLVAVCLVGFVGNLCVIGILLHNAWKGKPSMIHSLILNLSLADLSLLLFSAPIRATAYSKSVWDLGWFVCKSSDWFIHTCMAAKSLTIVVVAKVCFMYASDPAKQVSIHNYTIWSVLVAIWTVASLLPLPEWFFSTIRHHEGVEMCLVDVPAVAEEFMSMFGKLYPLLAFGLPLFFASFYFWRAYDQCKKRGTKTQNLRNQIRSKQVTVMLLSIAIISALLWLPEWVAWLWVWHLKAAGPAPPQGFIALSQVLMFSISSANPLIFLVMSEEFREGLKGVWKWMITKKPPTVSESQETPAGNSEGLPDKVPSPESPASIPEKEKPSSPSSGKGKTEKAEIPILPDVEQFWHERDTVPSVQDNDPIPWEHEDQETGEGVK
FBW7 act: human FBW7 E3 ligase activation, primary screen; Q969H0; AlphaScreen FBW7–phospho-cyclin E peptide binding, activator screen; normalized activity (activation), % at 26.1 µM; 650,000 tested, 0.13% active; AID 1259310; in the data active means normalized activity above about 1.9%;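 further: purified mutant Fbw7 with reduced substrate affinity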
GPR151 confirm: human GPR151 activation, confirmation screen | shares compounds with GPR151 activ | GPR151 PathHunter beta-arrestin cells, luminescence, 90 min; % of EA-reagent control over plate median | activation, % at 11.2 µM | 6,700 tested, under 10 active | AID 1508609;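 active means mean percent activation across replicates above the confirmation screen cutoff of 4.91%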
GPR119 counter: activates human GPR119 in a GPR151 counter-screen; shares compounds with GPR151 activ; 6,700 tested, 0.3% active; activation, % at 11.2 µM; AID 1508611; GPR119 PathHunter beta-arrestin cells, luminescence, 90 min; 0 = compound-well median, 100 = enzyme-acceptor control;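 active means mean percent activation in the counterscreen above 29.09%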;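 further: counterscreen on off-target GPR119 to flag nonselective hits from the GPR151 activator screen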
Large screens that a line does not name were inactive (follow-up assays come after a bar, where shown); ! = not active in a repeat. Shown are actives, neighbours in structure and some others; about 3.5% of the full set was active somewhere.

Cc1ccc(NC(=O)Cn2nnc(-c3ccccc3NC(=O)c3cccc(C)c3)n2)cc1	GPR151 activ 5.0 | GPR151 confirm inactive | GPR119 counter inactive
COc1ccccc1/C=C/C(=O)OCC(=O)NC(=O)NC12CC3CC(CC(C3)C1)C2	GPR151 activ 5.5 | GPR151 confirm inactive | GPR119 counter inactive
CCOc1cc(/C=N/N=C2/NC(=O)CS2)cc(Cl)c1O	GPR151 activ 7.1 | GPR151 confirm inactive | GPR119 counter inactive
COc1ccc(NC(=O)Cc2ccccc2[N+](=O)[O-])cc1OC	GPR151 activ 6.5 | GPR151 confirm inactive | GPR119 counter inactive
O=[N+]([O-])c1ccccc1-c1cnn(-c2ccccc2)c1	none
COC(=O)c1ccc(/C=N/NS(=O)(=O)c2cc(C)ccc2C)cc1	GPR151 activ 5.9 | GPR151 confirm inactive | GPR119 counter inactive
O=C(Cc1ccc(F)cc1)Nc1c2c(nn1-c1ccccc1)CS(=O)C2 (centres undefined)	none
CCOC(=O)c1cccc(C(=O)Nc2ccc(I)cc2C)n1	none
N#CCCn1cc(CO)c(-c2ccc(F)cc2)n1	none
Cc1ccc(C)c(OCCN2CCNCC2)c1	GPR151 activ 9.0 | GPR151 confirm inactive | GPR119 counter inactive
Cn1c(SCC(=O)c2ccc(F)cc2)nnc1-c1cccc([N+](=O)[O-])c1	GPR151 activ 5.7 | GPR151 confirm inactive | GPR119 counter inactive
O=S(=O)(Cc1ccccc1)N1CCCC(N2CCOCC2)C1 (centres undefined)	GPR151 activ 19.6 | GPR151 confirm inactive | GPR119 counter inactive
CCOC(=O)c1ccc(N2C(=O)CC(Cc3ccc(Cl)cc3)C2=O)cc1 (centres undefined)	GPR151 activ 9.6 | GPR151 confirm inactive | GPR119 counter inactive
CCOC(=O)CC(C(C)C)N(Cc1ccc(Cl)c([N+](=O)[O-])c1)S(=O)(=O)c1ccc(Cl)cc1 (centres undefined)	GPR151 activ 9.1 | GPR151 confirm inactive | GPR119 counter inactive
COc1c(C)cc(C(=O)C2CCCN(S(=O)(=O)c3c(C)nn(C)c3Cl)C2)cc1C (centres undefined)	GPR151 activ 8.7 | GPR151 confirm inactive | GPR119 counter inactive
CC1CCc2c(sc(NC(=O)CN3CCN(c4ccccc4O)CC3)c2C#N)C1 (centres undefined)	none
O=C(Nc1ccc(I)cc1)c1cccc(S(=O)(=O)N2CCOCC2)c1	none
COc1cccc(-n2c(CCN3C(=O)c4ccccc4C3=O)nc3ccccc3c2=O)c1	GPR151 activ 5.4 | GPR151 confirm inactive | GPR119 counter inactive
Cc1cc(C)c(OCCOCCN2CCNCC2)c(C)c1	none
Cc1ccc(C(=O)N/C(=C\c2ccc(F)cc2)C(=O)Nc2c(C)n(C)n(-c3ccccc3)c2=O)cc1	none
Cc1cc2nc(N3CCCN(Cc4ccc(CO)o4)CC3)nc(C)c2cc1C	none
COC(=O)CN(c1ccccc1OC)S(=O)(=O)c1ccc(OC)cc1	GPR151 activ 7.1 | GPR151 confirm inactive | GPR119 counter inactive
COCCNc1nccn2c(-c3cccs3)cnc12	none
O=C(NCC1CCCO1)C1CCN(C(=O)N2CCOc3ccccc32)CC1 (centres undefined)	GPR151 activ 9.7 | GPR151 confirm inactive | GPR119 counter inactive
CCOc1ccc(N2CC(C(=O)N3CCN(C(=O)C4CC(=O)N(c5ccc(OCC)cc5)C4)CC3)CC2=O)cc1 (centres undefined)	none
CCOc1ccc(NC(=O)C2c3cccc[n+]3CC(=O)N2c2ccccc2O)cc1 (centres undefined)	GPR151 activ 5.1 | GPR151 confirm inactive | GPR119 counter inactive
O=C(c1cn(-c2ccccc2)nc1-c1cccs1)N1CCOCC1	none
CC1(C)Cc2c(cnn2-c2ccccc2)-c2[nH]c3ccccc3c21	none
CN(C)c1ccc(/C=C2\C(=O)NC(=O)N(Cc3ccccc3)C2=O)cc1Br	none
O=C(Nc1ccccc1Br)c1c(O)c2cccc3c2n(c1=O)CC3	GPR151 activ 5.4 | GPR151 confirm inactive | GPR119 counter inactive
N#Cc1cc(-c2nc(Nc3ccc(N4CCOCC4)cc3)ncc2F)cc(N2CCOCC2)c1	none
Nc1nc(CSc2nnnn2Cc2ccccc2)nc(N2CCOCC2)n1	GPR151 activ 7.6 | GPR151 confirm inactive | GPR119 counter inactive

Assay outcomes (PubChem BioAssay)
